Results with a measured potency or affinity are listed apart. Calls of active or inactive are those of the source.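 How the source made its calls: active means signal drop whose fitted half-maximal concentration is at most twice the top valid dose, in every test run; inconclusive means mixed calls across runs, poor fit, or flat 30 to 70% inhibition; inactive means wrong direction, flat within 30%, or potency beyond limit.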

A short description of this assay: cytotoxicity in PAX8-dependent RMG-1 cells, dose response, cell-based, cherry-pick (AID 687029).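 Further: cells exposed to compound for 96 hours.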 The settings on record: RMG-1 viability, CellTiterGlo ATP luminescence, 96 h; series mostly up to 35 µM.
With `O=C1c2cccc3c(O)ccc(c23)C(=O)N1c1ccc(Cl)cc1`, the molecule was classed as inactive.

Turning to `CC(=O)Nc1ccc(C(=O)CSc2cc(C)c3cccc(C)c3n2)cc1`, the molecule was called inactive.

With `COc1ccc(C)cc1NC(=O)C1CCCN(S(=O)(=O)c2cccc3nonc23)C1` (configuration not stated), the call was inactive.

With `Fc1ccc(CSc2ccc(-c3ccco3)nn2)cc1`, the result was inactive.

Consider `Cc1cccc(OCc2nc(-c3cccnc3)no2)c1`, for which the result was inactive.

Regarding `O=C(O)CC(NC(=O)C1c2ccccc2Oc2ccccc21)c1ccc(OC2CCCC2)cc1` (configuration not stated), the molecule was called inactive.

With `O=[N+]([O-])c1ccc2nc(SCc3cn4ccccc4n3)[nH]c2c1`, the call was inactive.

Consider `COc1ccc2oc(C)c(C(=O)c3ccc([N+](=O)[O-])cc3)c2c1`, for which the outcome was inactive.

`CN(C(=O)COC(=O)C1CCN(S(=O)(=O)c2c(Cl)cccc2Cl)CC1)C1CCS(=O)(=O)C1` (configuration not stated): the outcome was inactive.

As for `O=C(Cn1cc(C(F)(F)F)ccc1=O)Nc1ccc2c(c1)OCO2`, the call was inactive.

In the case of `O=C(/C=C/c1ccco1)Nc1nc(-c2ccccc2)cs1`, the call was inactive.

For `O=C(Nc1ccccc1)N1CCCCN2[C@@H](CO)[C@@H](c3ccc(C#Cc4ccccc4)cc3)[C@@H]2C1`, the molecule was classed as inactive.

Take `CCCCC(=O)N1CCN(c2ccc(OC)cc2[N+](=O)[O-])CC1`: the call was inactive.

Regarding `O=C(CSc1cccc[n+]1[O-])Nc1cc(S(=O)(=O)N2CCOCC2)ccc1N1CCOCC1`, the result was inactive.

As for `CCN(C(=O)COC(=O)c1ccc(S(=O)(=O)N2CCCc3ccccc32)cc1)C1CCS(=O)(=O)C1` (configuration not stated), the molecule was called inactive.

Turning to `CN1CCN(C(=S)Nc2ccc(Cl)c(Cl)c2)CC1`, the outcome was inactive.

In the case of `CC(=O)N/C(=C\c1ccccc1)C(=O)OCC(=O)NC1CCCC1`, the molecule was called inactive.

Source of the values: PubChem BioAssay.
